High-throughput results deposited in PubChem by National Center for Advancing Translational Sciences (NCATS).
PNC inhibitor – High Content Assay for Compounds that inhibit the Assembly of the Perinucleolar Compartment; PC3M PTB-GFP, PNC prevalence imaging, 16 h; stronger effect = lower value; activity change (PNC), negative = inhibition, % at 10 µM; actives 3.1% (n = 140,000); AID 2417, 2010;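 active = readout at or below -70, meaning at least 70% loss of cells showing the perinucleolar compartment, a nuclear body marking cancer cells; inconclusive = readout between -30 and a set limit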;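 also: plate controls were DMSO wells for no effect and camptothecin positive control wells for full effect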
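PC3M cells stably expressing PTB-GFP, 750–1000 cells/well, treated 16 h at 37 °C with compound (23 nl of library stock), in duplicate. After paraformaldehyde fixation and Hoechst stain, imaged at 20x; PNC prevalence scored by image analysis.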
ALOX15B inhib – qHTS Assay for Inhibitors of 15-hLO-2 (15-human lipoxygenase 2); Polyunsaturated fatty acid lipoxygenase ALOX15B (Homo sapiens), O15296; AID 881, 2007; purified 15hLO-2, xylenol orange hydroperoxide absorbance; actives 0.56% (n = 110,000); Potency, µM (highest dose often 57.1 µM), inactives show at the highest dose activity change, negative = inhibition, most hits filed as inhibitors; also: potency is read from the fitted curve at half-maximal effect; nearly all actives have a fitted effect of over 60% in size
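Purified human 15hLO-2 (50 nM) preincubated 15 min with compound, then 45 uM arachidonic acid for 90 min at RT in 25 mM Hepes pH 7.5, 0.01% Triton X-100. Hydroperoxide detected by Fe-xylenol orange; 573/405 nm absorbance ratio.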
12-hLO inh – qHTS Assay for Inhibitors of 12-hLO (12-human lipoxygenase). Polyunsaturated fatty acid lipoxygenase ALOX12 (Homo sapiens), P18054. purified 12-hLO, xylenol orange hydroperoxide absorbance. Potency, µM (doses to about 57.1 µM), for inactives: top-dose activity change, negative = inhibition, usual class: inhibitors. actives 0.12% (n = 150,000); also: potency is read from the fitted curve at half-maximal effect; nearly all actives have a fitted effect of over 55% in size
Target sequence (P18054 whole entry, looked up): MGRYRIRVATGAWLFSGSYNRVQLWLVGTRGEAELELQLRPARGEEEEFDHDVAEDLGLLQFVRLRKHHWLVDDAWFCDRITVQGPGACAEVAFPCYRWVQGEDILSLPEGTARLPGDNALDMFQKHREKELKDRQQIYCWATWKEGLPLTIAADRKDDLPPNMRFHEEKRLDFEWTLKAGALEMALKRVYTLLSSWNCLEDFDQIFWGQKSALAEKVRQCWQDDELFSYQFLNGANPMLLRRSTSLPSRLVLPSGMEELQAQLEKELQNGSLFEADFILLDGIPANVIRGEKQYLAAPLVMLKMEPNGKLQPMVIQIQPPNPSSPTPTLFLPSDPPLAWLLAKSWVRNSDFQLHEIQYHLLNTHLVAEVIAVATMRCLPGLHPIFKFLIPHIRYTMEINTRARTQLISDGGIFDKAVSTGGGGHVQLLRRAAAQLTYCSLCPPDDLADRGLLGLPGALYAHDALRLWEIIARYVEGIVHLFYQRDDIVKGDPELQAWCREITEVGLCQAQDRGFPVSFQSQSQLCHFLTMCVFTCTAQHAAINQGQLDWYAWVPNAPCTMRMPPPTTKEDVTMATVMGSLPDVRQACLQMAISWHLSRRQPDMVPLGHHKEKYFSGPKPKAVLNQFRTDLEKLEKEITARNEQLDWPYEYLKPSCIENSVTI
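Hydroperoxide output read as Fe(III)-xylenol orange absorbance, 573-to-405 nm ratio, after 30 min reaction with 40 uM arachidonic acid. Enzyme: 150 nM purified human 12hLO, 15 min compound preincubation; 25 mM Hepes pH 7.0, room temperature.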
* = called active by the depositor; [ ] = dose if it differs, or a comment. Compounds with a hit are over-represented: about 3.2% of the library has one in this group of screens. Unless noted, calls follow the shape of the dose curve; as a rule, active = well fitted curve in the direction sought with a large enough effect; inconclusive = small, poorly fitted or top-dose-only effect, or another doubt; inactive = no such curve, though single readings can be large; an effect the other way counts as inactive or inconclusive. Unless noted, % is scaled to controls: 0 for no effect and ±100 for the full control effect.

`CCC(C)NC(=O)CN(c1ccc(OC)cc1)S(=O)(=O)c1ccc(NC(C)=O)cc1` (stereo unspecified) gave PNC inhibitor -127*, ALOX15B inhib -5% and 12-hLO inh 1%.
Cc1cc(Cl)ccc1OC(C)C(=O)Nc1ccccc1N1CCOCC1 (stereo unspecified) was read as PNC inhibitor -104*, ALOX15B inhib 2% and 12-hLO inh -5%.
Screening CC(C)(C)c1ccc(C(=O)NNC(=O)c2ccc(Cl)cc2)cc1 returned PNC inhibitor 50 and 12-hLO inh 3%.
[O-][n+]1c2ccc3nonc3c2nn1-c1ccccc1Cl was read as PNC inhibitor 26, ALOX15B inhib 0%[2.29 µM] and 12-hLO inh -4%.
`Cc1nc2c(cc1C(=O)N/N=C/c1ccc(O)c(O)c1)c(=O)n(C)c(=O)n2C` gave PNC inhibitor -89* and 12-hLO inh 2%.
For O=C(O)CCc1nn2cc(-c3ccccc3)nc2[nH]c1=O the results were PNC inhibitor -100* and 12-hLO inh 1%.
Screening COc1ccc(C(=O)Nc2cc(OC)nc(OC)n2)cc1 returned PNC inhibitor -81* and 12-hLO inh -6%.
Screening O=C(Nc1ccncc1)c1cccs1 returned PNC inhibitor 35, ALOX15B inhib -2% and 12-hLO inh 3%.
Screening COc1ccc(CNC(=O)C(=O)NCC2OCCN2S(=O)(=O)c2cccs2)cc1 (stereo unspecified) returned PNC inhibitor inconclusive and 12-hLO inh -2%.
`CCCn1c(SCC(=O)Nc2nnc(C(C)C)s2)nc2c1c(=O)n(C)c(=O)n2C` gave PNC inhibitor -7, ALOX15B inhib -6% and 12-hLO inh 1%.
CCOC(=O)c1cccc(NC(=O)c2cnc3ccccc3n2)c1 was read as PNC inhibitor -12, ALOX15B inhib 7% and 12-hLO inh -19%.
CC(=O)C1=C(C)NC(SCC(=O)c2ccc(-c3ccccc3)cc2)=C(C#N)C1c1cccnc1 (stereo unspecified) was read as PNC inhibitor 84, ALOX15B inhib 20% and 12-hLO inh -6%.
`CCOc1ccc(-c2nnc3n2N=C(c2ccc(OC)cc2)CS3)cc1` gave PNC inhibitor 14, ALOX15B inhib 1% and 12-hLO inh 5%.
For O=c1c(-c2ccnn2-c2ccc(F)cc2)cnc2n1CCS2 the results were PNC inhibitor -28, ALOX15B inhib -2% and 12-hLO inh -7%.
For CCOc1ccccc1NC(=O)CN(c1ccc(OC)cc1)S(=O)(=O)c1c(C)noc1C the results were PNC inhibitor -97*, ALOX15B inhib 7% and 12-hLO inh -9%.
Screening O=C(O)c1cccc(SSc2cccc(C(=O)O)c2)c1 returned ALOX15B inhib 10%[11.4 µM] and 12-hLO inh -6%[11.4 µM].
`Cc1ccc(NC(=O)/C=C/c2ccc([N+](=O)[O-])s2)cc1` gave PNC inhibitor -17 and 12-hLO inh -2%.
O=C1c2ccccc2S(=O)(=O)N1CC(O)COc1ccc(Cl)cc1 (stereo unspecified) was read as PNC inhibitor -17, ALOX15B inhib -6% and 12-hLO inh -20%.
CCCn1c(-c2ccc(F)cc2)n[nH]c1=S was read as PNC inhibitor -121*, ALOX15B inhib 2% and 12-hLO inh -4%.
For CCO[C@H]1O[C@@H]([C@H](COCc2ccccc2)OCc2ccccc2)[C@@H](OCc2ccccc2)[C@H]1O the results were ALOX15B inhib 7%[25.6 µM] and 12-hLO inh 3%[25.6 µM].
`Cc1ccc2[nH]c(=O)c(CN(CCCO)S(=O)(=O)c3c(C)ccc4nsnc34)cc2c1` gave PNC inhibitor -80*, ALOX15B inhib -1% and 12-hLO inh -2%.
For N#CCCn1c(=O)cnc2cnc(Oc3ccccc3)nc21 the results were ALOX15B inhib -5%.
For COC(=O)c1ccc(COC(=O)C(CCS(C)(=O)=O)N2C(=O)c3ccccc3C2=O)cc1 (stereo unspecified) the results were PNC inhibitor -104* and 12-hLO inh 1%.
For COCCn1c(SCC(=O)Nc2sc(C)c(C)c2C#N)nnc1-c1ccc(OC)cc1 the results were PNC inhibitor 26, ALOX15B inhib 4% and 12-hLO inh -2%.
For CCC1=C(OC(=O)N(CC)CC)N2C(=O)OC(=NCC3CC3)[C@]2(Cc2ccccc2)[C@H]2C1=CC[C@H]1C(=O)N(CC)C(=O)[C@H]12 the results were ALOX15B inhib -9% and 12-hLO inh -1%.
`COc1ccc(C2N(c3cc(Cl)ccc3OC)C(=O)C3CCCN32)c(OC)c1` (stereo unspecified) gave PNC inhibitor 3, ALOX15B inhib 3% and 12-hLO inh 3%.
`CC(C)c1ccc(CNc2ccc(N3CCOCC3)cc2)cc1` gave PNC inhibitor inconclusive, ALOX15B inhib -13%[2.29 µM] and 12-hLO inh inconclusive.
COc1ccc(NC(=O)c2cc(-c3ccccc3)oc2C)cc1 was read as PNC inhibitor inconclusive and 12-hLO inh -3%.
Screening CCN(CCCNC(=O)c1c(C)cc(=O)oc1C)c1ccccc1 returned PNC inhibitor inconclusive, ALOX15B inhib -13%[11.4 µM] and 12-hLO inh 27%.
`CN(C)C(=O)N1CCN(C(=O)N(C)C)CC1` gave PNC inhibitor -9, ALOX15B inhib 1% and 12-hLO inh -3%.
For CC1(C)N=C(c2ccc(Cl)cc2)C(=O)N1 the results were PNC inhibitor inconclusive, ALOX15B inhib 7% and 12-hLO inh -1%.
Screening COc1cccc(-c2cncnc2NCc2ccccc2OC)c1 returned ALOX15B inhib 27%.
For O=C(Nc1ccc(S(=O)(=O)N2CCOCC2)cc1)C1COc2ccccc2O1 (stereo unspecified) the results were PNC inhibitor inconclusive, ALOX15B inhib 7% and 12-hLO inh -8%.
Screening COCCOC(=O)C1=C(C)N(c2ccccc2)C(=O)NC1c1cccc([N+](=O)[O-])c1 (stereo unspecified) returned PNC inhibitor -10 and 12-hLO inh 1%.
Screening Cc1ccc(S(=O)(=O)N2CCOCC(=O)NCCOCCNC(=O)COCC2)cc1 returned PNC inhibitor 1, ALOX15B inhib 5% and 12-hLO inh -4%.
`CCOC(=O)CSc1ncnc2c(C(=O)OCC)c3n(c12)CCC3` gave PNC inhibitor 4 and 12-hLO inh 0%.
For Cc1nnc2n(-c3ccccc3)c(=O)c3c4c(sc3n12)CCCC4 the results were PNC inhibitor 35 and 12-hLO inh 2%.
`COc1ccc(C(=O)/C=C/N(C)C)cc1` gave PNC inhibitor -80*, ALOX15B inhib 1% and 12-hLO inh -24%.
For Fc1c(F)c(F)c(CSc2nc3ccccc3[nH]2)c(F)c1F the results were PNC inhibitor 41, ALOX15B inhib 6% and 12-hLO inh 0%.
For Cc1cc(Cl)cc(Br)c1OCCCN1C(=O)NC(C)(C)C1=O the results were PNC inhibitor -80*, ALOX15B inhib -3% and 12-hLO inh 0%.
For COC(=O)c1c(NC(=O)c2ccoc2C)sc2c1CCC2 the results were PNC inhibitor -109*, ALOX15B inhib -12% and 12-hLO inh -6%.
Screening Cc1cccc(NS(=O)(=O)c2cc(C(=O)O)ccc2Cl)c1 returned 12-hLO inh 3%.
`O=C(Nc1ccc(NC(=O)c2ccco2)nc1)c1cccnc1` gave PNC inhibitor -100* and 12-hLO inh 2%.
`O=C(COc1cccc(Br)c1)NN=C1c2ccccc2-c2ccccc21` gave PNC inhibitor -119* and 12-hLO inh -1%.
